# High-throughput results as filed in PubChem.
# CYP2C9 inh: blockers of cytochrome P450 2C9 activity – biochemical, luminescence, ADME assay, primary screen; P11712; CYP2C9 Supersomes, luciferin-H conversion; inhibition, % at 5 µM; 96,000 tested, 20% active;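 active means blocking of liver enzyme CYP2C9 beyond about 50% at 5 µM, limit read from the data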
# E-sel TNF inh: E-selectin induction blockers in HUVEC – imaging, immunofluorescence, high content, primary screen; inhibition, % at 2 µM; HUVEC TNFa-induced E-selectin immunofluorescence; AID 1246, 2008; 120,000 tested, 0.71% active;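 active means inhibition above the batch mean plus 3 SD, and confirmed as a hit on visual image review, cut at about 43% in these data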;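 further: 0% = TNF-stimulated DMSO wells and 100% = unstimulated control wells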
# CYP2C9 act: human CYP2C9 activators, primary screen, biochemical, luminescence; Cytochrome P450 2C9 (Homo sapiens), P11712; recombinant CYP2C9, luciferin-H conversion; active compounds read high; factor 1 = untreated enzyme, 0 = blocked; activation factor at 5 µM; 96,000 tested, 1.4% active;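 active means activation factor of 2 or more for CYP2C9 at a 5 µM dose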;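 further: 0 = sulfaphenazole-blocked wells and 1 = vehicle-only wells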
# CYP2C19 inhib: blockers of cytochrome P450 2C19 activity – biochemical, luminescence, ADME assay, primary screen; AID 778, 2007; CYP2C19 Supersomes, luciferin-H EGE luminescence, 30 min; inhibition, % at 5 µM; 96,000 tested, 21% active; P33261;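 active means CYP2C19 inhibition above a set limit at 5 µM in the primary screen, cut at about 50% in these data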;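 further: plate controls were negative control wells for no effect and 2.5 mM tranylcypromine positive control for full effect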
# Target sequence (P33261 whole entry, looked up): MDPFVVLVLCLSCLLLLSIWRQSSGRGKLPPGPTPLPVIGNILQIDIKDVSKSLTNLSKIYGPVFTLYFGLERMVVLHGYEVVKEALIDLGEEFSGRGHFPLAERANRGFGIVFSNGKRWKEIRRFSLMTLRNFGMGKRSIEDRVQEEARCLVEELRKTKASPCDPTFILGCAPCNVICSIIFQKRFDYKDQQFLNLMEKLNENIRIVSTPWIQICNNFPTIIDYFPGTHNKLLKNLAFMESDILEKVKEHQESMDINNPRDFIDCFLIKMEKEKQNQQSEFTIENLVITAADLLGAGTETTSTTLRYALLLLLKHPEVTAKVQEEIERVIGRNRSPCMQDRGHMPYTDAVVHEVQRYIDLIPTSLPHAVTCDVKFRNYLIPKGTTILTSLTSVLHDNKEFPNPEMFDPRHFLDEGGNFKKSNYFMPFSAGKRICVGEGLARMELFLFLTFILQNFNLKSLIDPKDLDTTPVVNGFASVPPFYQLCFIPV
# cytoskel mod: modifiers of F-actin cytoskeleton organization, primary screen, imaging, HUVEC, phalloidin staining, high-content imaging; AID 836, 2007; 91,000 tested, 0.18% active; HUVEC TNFa F-actin phalloidin imaging; inhibition, % at 2 µM;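 active means inhibition above the batch mean plus 3 SD and confirmed as a hit by visual image inspection, cut at about 30% in these data, passing the limit was not always enough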
# CYP2C19 activ: human CYP2C19 activators, primary screen, biochemical, luminescence. 96,000 tested, under 10 active. recombinant CYP2C19, luciferin-H EGE luminescence; active compounds read high; 0 = fully inhibited enzyme, 1 = untreated enzyme. activation factor at 5 µM. Cytochrome P450 2C19 (Homo sapiens), P33261;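 active means activation factor of at least 2 at 5 µM in the primary screen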;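 further: 0 = wells with 2.5 mM tranylcypromine and 1 = vehicle-only wells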
# Numbers without * were called inactive; x = no result given. An excerpt weighted towards active compounds, which were near 22% of everything screened.
SMILES,CYP2C9 inh,E-sel TNF inh,CYP2C9 act,CYP2C19 inhib,cytoskel mod,CYP2C19 activ
O=C(c1cccs1)c1cn(CC(=O)N2CCc3ccccc3C2)c2ccccc12,91*,-32,0.1,84*,-7,0.2
Cc1ccc(N=Cc2nc(-c3ccco3)oc2O)cc1,56*,35,0.4,26,-18,0.7
Clc1cc(Br)ccc1OCCOCCOc1cccc2cccnc12,-71,-13,1.7,66*,-4,0.3
Cc1cc(NC(=O)CSc2nc3ccccc3c(=O)n2CCCC(=O)NCc2ccco2)n[nH]1,71*,x,0.3,84*,8,0.2
O=C(NNC(=O)c1ccccc1Br)c1ccc(Cl)c(Cl)c1,-123,-8,2.2*,24,8,0.8
COc1ccc(OC)c(NC(=S)NCCCN2CCOCC2)c1,x,-36,x,x,x,x
COc1cccc(-c2nc(CS(=O)CC(=O)O)c(C)o2)c1 (configuration not stated),10,x,0.9,-1,2,1
CNC(=S)Nc1ccc(C)cc1,x,17,x,x,x,x
COc1cc(NC(=S)NCc2ccco2)cc(OC)c1,10,-30,0.9,67*,7,0.3
Cc1c(C(=O)N2CCN(CCc3ccccc3)CC2)oc2ccccc12,-25,-24,1.3,73*,x,0.3
Nc1c(C(=O)Nc2ccc(Cl)cc2)oc2ccccc12,63*,-5,0.4,54*,7,0.5
CCc1ccccc1NC(=O)CSc1nnc(Cn2cnc3ccccc32)o1,x,-34,x,x,-10,x
CCOC(=O)Cc1cc(=O)n2[nH]c(C)c(-c3ccc(Cl)cc3)c2n1,50*,-31,0.5,4,6,1
CCOC(=O)C1=C(C)NC(=S)NC1C (configuration not stated),x,6,x,x,x,x
O=S(=O)(N1CCOCC1)n1c(Cc2ccccc2)nc2ccccc21,49,-1,0.5,75*,x,0.3
CCOC(=O)C1C(=O)NC(SCC(=O)OC)=C(C#N)C1c1ccccc1OCC (configuration not stated),27,20,0.7,68*,17,0.3
O=C(CCSCCc1ccccn1)Nc1cc(F)ccc1F,x,4,x,x,x,x
N#Cc1c(NC(=O)CSc2ccccn2)oc(-c2ccccc2)c1-c1ccccc1,86*,6,0.1,-17,x,1.2
NS(=O)(=O)c1ccc(CNC(=O)CC23CC4CC(CC(C4)C2)C3)cc1,9,-5,0.9,-9,9,1.1
c1ccc(CN2CCC3(CC2)Nc2ccccc2CO3)cc1,8,-12,0.9,91*,-11,0.1
OC(CNC1CCCC1)COc1c(F)cc(Br)cc1F (configuration not stated),15,2,0.9,10,-1,0.9
CC(C)CNC(=O)COC(=O)c1ccc(Cl)c(S(=O)(=O)N2CCc3ccccc32)c1,x,11,x,x,x,x
CCOC(=O)c1c(C)[nH]c(C(=O)COC(=O)c2ccncc2)c1C,92*,x,0.1,16,-8,0.8
CC1=NN(c2ccc(F)cc2)C(=O)C1C(c1cccc(O)c1)c1c(C)[nH]n(-c2ccc(F)cc2)c1=O (configuration not stated),59*,0,0.4,7,-17,0.9
Cc1cccc(OCCCC(=O)Nc2ccc(S(=O)(=O)Nc3onc(C)c3C)cc2)c1C,-4,-13,1,4,-8,1
SMILES,CYP2C9 inh,E-sel TNF inh,CYP2C9 act,CYP2C19 inhib,cytoskel mod,CYP2C19 activ
CCc1ccc(NC(=O)CSc2nnc(-c3cccs3)n2CC)cc1,52*,-1,0.5,28,-20,0.7
CC(=O)c1cccc(N(C(=O)c2ccco2)C(C(=O)NC2CCCC2)c2ccncc2)c1 (configuration not stated),16,9,0.8,20,-25,0.8
CN(CC(=O)NCc1ccccc1)S(=O)(=O)c1cnc[nH]1,80*,3,0.2,100*,2,0
COc1ccc(CNC(=O)C(NS(=O)(=O)c2ccc3c(c2)CCCN3C(C)=O)C(C)C)cc1 (configuration not stated),8,-23,0.9,-1,12,1
C=CCOc1c(Br)cc(CNc2ccc(NC(=O)C(C)C)c(OC)c2)cc1OC,46,-16,0.5,61*,-5,0.4
CCC1(O)c2ccccc2-c2ncccc21 (configuration not stated),-4,-6,1,5,8,1
CS(=O)(=O)NCCSc1nnnn1-c1ccccc1,-17,1,1.2,52*,1,0.5
Cc1cc(S(=O)(=O)Nc2nc(CN3CCOCC3)nc3sc4c(c23)CCCC4)ccc1F,88*,-13,0.1,60*,-4,0.4
O=C(CCCn1ncn2c(cc3occc32)c1=O)N1CCc2ccccc2C1,x,-24,x,x,x,x
CC1(C)CC(=O)C2=C(C1)OC(N)=C(C#N)C2c1ccsc1 (configuration not stated),32,-32,0.7,63*,x,0.4
O=c1[nH]cnc2c1nc(SCc1ccccc1)n2C1OC(CO)C(O)C1O (configuration not stated),2,-6,1,-5,-11,1.1
CC1CN(S(=O)(=O)c2ccc(C(=O)Nc3sc4c(c3C(N)=O)CCN(C)C4)cc2)CC(C)O1 (configuration not stated),x,-20,x,x,x,x
COc1ccc(CCNC2CC(C)N(C)CC2C)cc1OC (configuration not stated),50,-8,0.5,8,6,0.9
Cc1ccc(C)c(NC(=O)CCc2ccc(S(=O)(=O)NC3CCCCC3)cc2)c1,76*,3,0.2,84*,-2,0.2
C/C(=N\OCC(=O)Nn1c(=O)[nH]c2ccccc2c1=O)c1ccccc1,x,-4,x,x,x,x
COc1ccccc1NS(=O)(=O)c1cccc(C(=O)N/N=C/c2cn(-c3ccccc3)nc2-c2ccccc2)c1,x,20,x,x,x,x
CC1Cc2nc(SCC(=O)Nc3nc4ccccc4s3)n(C)c(=O)c2S1 (configuration not stated),98*,-14,0,97*,-3,0
O=C(c1ccco1)N1CCN(S(=O)(=O)c2ccc3c(c2)CCN3C(=O)C2CC2)CC1,26,-1,0.7,69*,-6,0.3
O=C(CSc1nccn1-c1ccccc1)NCc1ccc2c(c1)OCO2,98*,-2,0,100*,4,0
CC(=O)c1cn(CC(=O)Nc2ccccc2)c2ccccc12,41,1,0.6,49,-1,0.5
COc1cccc(-n2nnnc2SCC(=O)Nc2ccc3c(c2)OCCO3)c1,14,-25,0.9,10,17,0.9
CS(=O)(=O)N(CC(=O)Nc1ccc2c(c1)OCO2)c1ccc2c(c1)OCO2,28,x,0.7,44,-13,0.6
CC(C#CCN1CCCCC1)OCCOCc1ccccc1 (configuration not stated),-17,10,1.2,16,-24,0.8
